PubChem BioAssay (NCATS)
Records with an inconclusive call do not appear. Activity calls are given as the source filed them. Calls come from the whole dose curve; as a rule, active = well fitted inhibition curve with a large enough effect; inconclusive = small, poorly fitted or top-dose-only effect; inactive = flat fitted curve, though single readings scatter.

How the values were obtained:
Test in all cases: Cytotoxic Profiling of Annotated Libraries Using Quantitative High-Throughput Screening (AID 1296008); note: nearly all actives have a fitted effect of over 60% in size
Details in all cases: Five cell lines viability, CellTiter-Glo ATP luminescence, 48-72 h; max response: stronger effect = lower value
CRL-7250 = normal cell line; tested on: CRL-7250
Summary of the method: (§1)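 Cytotoxicity was measured as CellTiter-Glo ATP luminescence, read after 10 min at room temperature. Compound treatment of the cells lasted 48 or 72 hr at 37 degrees Celsius in a qHTS format.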

HEK293 = tested on: HEK293
Summary of the method: as §1

HaCat = tested on: HaCat
Summary of the method: as §1

KB-3-1 = tested on: KB-3-1
Summary of the method: as §1

NIH3T3 = tested on: NIH3T3
Summary of the method: as §1
% is set by controls: 0 for no effect and ±100 for the full control effect; potency is the fitted concentration of half-maximal effect.

Cc1ccc(C)c(NC(=O)CNS(=O)(=O)c2ccc3[nH]c(=O)oc3c2)c1
inactive: outcome (CRL-7250) | max response (HEK293) -17.1% | max response (HaCat) -0.793% | max response (KB-3-1) 8.68% | outcome (NIH3T3)

C=C1C(O)CC2C(C(=O)O)=COC(O[C@@H]3O[C@H](COC(=O)c4ccc(O)cc4)[C@@H](O)[C@H](O)[C@H]3O)C12 (stereo not given in full)
inactive: outcome (CRL-7250) | max response (HEK293) -1.77% | max response (HaCat) 2.09% | outcome (KB-3-1) | outcome (NIH3T3)

COc1cccc(C(=O)NCCNc2nc3cc(C)cc(C)c3cc2C#N)c1
inactive: max response (CRL-7250) -1.46% | max response (HEK293) -19% | outcome (HaCat) | max response (KB-3-1) 5.87% | max response (NIH3T3) -4.31%

COc1ccc(-n2[nH]c3c(cnc4ccccc43)c2=O)cc1
inactive: max response (CRL-7250) 1.83% | max response (HEK293) -1.19% | outcome (HaCat) | outcome (KB-3-1) | max response (NIH3T3) 3.94%

CC(=O)O[C@@H]1C[C@@H](C)[C@](O)(CCC2=CC(=O)OC2)[C@@]2(C)CCCC(C)(C)C12 (stereo not given in full)
inactive: outcome (CRL-7250) | max response (HEK293) -5.82% | outcome (HaCat) | max response (KB-3-1) 9.64% | max response (NIH3T3) 2.01%

O=C(CCCCC1CCCCC1)N1CCC(c2cnc[nH]2)CC1
active: Potency (HEK293) 5.8 µM
inactive: max response (CRL-7250) -15.2% | outcome (HaCat) | max response (KB-3-1) -20.1% | outcome (NIH3T3)

CC1=C2CC3C(CCC3(C)O)C(C)(O)CC2OC1=O (stereo not given)
inactive: max response (CRL-7250) -2.15% | outcome (HEK293) | max response (HaCat) 3.12% | max response (KB-3-1) 6.46% | max response (NIH3T3) -16.4%

C=C(C)C(O)COc1ccc(CC(=O)O)cc1 (stereo not given)
inactive: max response (CRL-7250) -8.29% | max response (HEK293) 2.49% | max response (HaCat) -1.96% | outcome (KB-3-1) | outcome (NIH3T3)

C=C(C)[C@@H]1CC[C@]2(C)CC[C@]3(C)C(CCC4[C@@]5(C)CC[C@H](O)C(C)(C)C5CC[C@]43C)C12 (stereo not given in full)
inactive: outcome (CRL-7250) | max response (HEK293) 1.06% | outcome (HaCat) | outcome (KB-3-1) | max response (NIH3T3) 2.33%

CO[C@H]1c2cc(C(C)C)c(O)c(O)c2[C@@]23CCCC(C)(C)C2[C@@H]1OC3=O (stereo not given in full)
inactive: outcome (CRL-7250) | max response (HEK293) -7.48% | outcome (HaCat) | outcome (KB-3-1) | outcome (NIH3T3)

C[C@H]1/C=C/C=C/C=C/C=C/C=C/[C@@H](O)[C@H](C(=O)O)[C@H](O)C[C@H](O)CCC[C@H](O)C[C@H](O)C[C@H](O)[C@@H](C)C(=O)O[C@@H]1C
inactive: outcome (CRL-7250) | max response (HEK293) 1.51% | max response (HaCat) 2.29% | max response (KB-3-1) 7.54% | outcome (NIH3T3)

N#Cc1ccc(C2CCCc3cncn32)cc1 (stereo not given)
inactive: max response (CRL-7250) -28.9% | max response (HEK293) -80.6% | max response (HaCat) 3.15% | outcome (KB-3-1) | outcome (NIH3T3)

CC(=O)NC(C(=O)OC1CCC(C)(C)C2CC=C3C(=O)OCC3C12C)C(C)C (stereo not given)
inactive: outcome (CRL-7250) | max response (HEK293) -2.64% | outcome (HaCat) | outcome (KB-3-1) | max response (NIH3T3) 4.96%

NC(Cc1c[nH]c2ccc(O)cc12)C(=O)O (stereo not given)
inactive: max response (CRL-7250) -7.16% | max response (HEK293) -8.59% | max response (HaCat) 0.887% | outcome (KB-3-1) | outcome (NIH3T3)

CC(=O)OCC1=C[C@@H]2OC(=O)C3=CO[C@@H](O[C@@H]4O[C@H](CO)[C@@H](O)[C@H](O)[C@H]4O)[C@H]1[C@@H]32
inactive: max response (CRL-7250) 2.42% | max response (HEK293) 4.59% | outcome (HaCat) | outcome (KB-3-1) | max response (NIH3T3) 0.706%

COc1ccc([C@H]2OC[C@H]3[C@@H]2CO[C@@H]3c2ccc(O[C@@H]3O[C@H](CO)C(O)[C@H](O)[C@H]3O)c(OC)c2)cc1OC (stereo not given in full)
inactive: max response (CRL-7250) -2.87% | max response (HEK293) 1.89% | max response (HaCat) -9.63% | max response (KB-3-1) -3.78% | outcome (NIH3T3)

CCCCS(=O)(=O)NC(Cc1ccc(OCCCCC2CCNCC2)cc1)C(=O)O (stereo not given)
inactive: max response (CRL-7250) -1.48% | max response (HEK293) -14% | max response (HaCat) 4.29% | max response (KB-3-1) 0.365% | outcome (NIH3T3)

CC1CC(=O)C2C(O)(C1)CC(O)C13OC1c1c(O)cccc1C(=O)C23O (stereo not given)
inactive: outcome (CRL-7250) | max response (HEK293) -12.4% | outcome (HaCat) | max response (KB-3-1) 3.15% | outcome (NIH3T3)

N#CN1CCC[C@@H](n2nc(-c3ccc(Oc4ccc(F)cc4F)cc3)c(C(N)=O)c2N)C1
inactive: max response (CRL-7250) -1.33% | max response (HEK293) -4.05% | outcome (HaCat) | outcome (KB-3-1) | max response (NIH3T3) 1.04%

CN(C)c1ccc(C2O[C@@H](c3ccccc3)C[C@H](c3ccccc3)O2)cc1 (stereo not given in full)
inactive: outcome (CRL-7250) | max response (HEK293) -10.1% | outcome (HaCat) | outcome (KB-3-1) | max response (NIH3T3) 4.55%

O=C(O)c1ccnc2cc(-c3nc4ccccc4n3CCN3CCCCC3)sc12
inactive: max response (CRL-7250) 1.05% | max response (HEK293) 2.48% | max response (HaCat) -0.587% | max response (KB-3-1) 2.06% | outcome (NIH3T3)

O=C(OCC(O)CO[C@@H]1O[C@H](C(=O)O)[C@@H](O)[C@H](O)[C@H]1O)c1ccccc1 (stereo not given in full)
inactive: max response (CRL-7250) 4.18% | max response (HEK293) -2.05% | outcome (HaCat) | max response (KB-3-1) 0.261% | max response (NIH3T3) 0.296%
